In PubChem BioAssay (EPA / NIEHS):
Records with an inconclusive call do not appear. Active and inactive are the calls of the source. The calls were made as follows, unless noted: active = hit-call score of the fitted dose curve at least 0.9, where 1 is the maximum; inactive = score below 0.9.

Columns and labels:
[1] = molecular target: human Peroxisome Proliferator-activated Receptor alpha (PPARa), PPARA (gene 5465) (UniProt Q07869); test: NVS_NR_hPPARa: NovaScreen (NVS) Nuclear Receptor Binding Assay for human Peroxisome Proliferator-activated Receptor alpha (PPARa) (AID 2283359; active = hit-call score of the fitted dose curve at least 0.9, where 1 is the maximum;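 also: activity means loss of TR-FRET signal versus DMSO baseline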)
human Peroxisome Proliferator-activated Receptor alpha (PPARa), PPARA (gene 5465), sequence (Q07869 whole entry, looked up): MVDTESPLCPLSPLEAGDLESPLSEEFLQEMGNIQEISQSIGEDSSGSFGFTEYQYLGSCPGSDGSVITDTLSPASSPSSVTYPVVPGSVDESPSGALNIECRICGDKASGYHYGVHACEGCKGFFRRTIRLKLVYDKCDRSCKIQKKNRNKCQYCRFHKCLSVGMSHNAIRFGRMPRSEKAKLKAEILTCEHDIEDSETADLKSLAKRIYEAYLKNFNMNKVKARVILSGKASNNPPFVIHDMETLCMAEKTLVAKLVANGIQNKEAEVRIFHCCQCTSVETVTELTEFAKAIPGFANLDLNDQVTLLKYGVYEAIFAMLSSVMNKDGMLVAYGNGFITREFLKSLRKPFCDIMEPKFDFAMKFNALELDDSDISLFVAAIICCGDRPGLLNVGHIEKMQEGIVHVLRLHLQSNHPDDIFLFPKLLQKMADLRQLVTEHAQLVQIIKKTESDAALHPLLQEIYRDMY
Outline: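 Cell-free TR-FRET binding assay with extracted PPARα protein, read 1 h after dosing. Primary screen in duplicate at 25 uM, with actives retested in concentration series. Loss of signal versus DMSO.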

[2] = CEETOX_H295R_MTT_cell_viability: Viability Assessment in the CeeTox HT-H295R MTT Assay (AID 2283718)
Outline: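 Human H295R adrenal cells, prestimulated 48 h with 10 uM forskolin, were exposed 48 h to chemicals in 0.1% DMSO. Viability was measured in the same wells by MTT (0.5 mg/ml, 4 h, 37 C), absorbance 570/650 nm, as percent of controls.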

[3] = system: SERPINA7 (gene 6906); test: CCTE_GLTED_hTBG: CCTE's human Thyroxine-binding Globulin (TBG) Inhibition Assay, Great Lakes Toxicology and Ecology Division (GLTED) Lab (AID 2284343; active = hit-call score of the fitted dose curve at least 0.9, where 1 is the maximum;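 also: active chemicals lower fluorescence versus DMSO baseline by displacing probe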)
Outline: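 hTBG + test chem, 2 h; ANSA probe displacement; fluorescence readout ex380/em475; DMSO = neg ctrl/baseline; cell-free.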

[4] = system: TTR (gene 7276); test: CCTE_GLTED_hTTR_0.125uM: CCTE's human Transthyretin (hTTR) Inhibition Assay, with 0.125uM TTR, Great Lakes Toxicology and Ecology Division (GLTED) Lab (AID 2284431);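 also: hits lower the fluorescence signal relative to DMSO baseline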
Outline: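 Activity is defined as decreased ANSA fluorescence (ex 380, em 475) from human transthyretin, 0.125uM, following 2-hour chemical exposure in a cell-free setup, with DMSO as baseline.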

[5] = molecular target: human Ephrin type-A Receptor 1 (EphA1), EPHA1 (gene 2041) (UniProt P21709); test: NVS_ENZ_hEphA1: NovaScreen (NVS) Enzymatic Assay for human Ephrin type-A Receptor 1 (EphA1) (AID 2283158; active = hit-call score of the fitted dose curve at least 0.9, where 1 is the maximum;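 also: activity is signal loss versus DMSO meaning EphA1 kinase inhibition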)
human Ephrin type-A Receptor 1 (EphA1), EPHA1 (gene 2041), sequence (P21709 whole entry, looked up): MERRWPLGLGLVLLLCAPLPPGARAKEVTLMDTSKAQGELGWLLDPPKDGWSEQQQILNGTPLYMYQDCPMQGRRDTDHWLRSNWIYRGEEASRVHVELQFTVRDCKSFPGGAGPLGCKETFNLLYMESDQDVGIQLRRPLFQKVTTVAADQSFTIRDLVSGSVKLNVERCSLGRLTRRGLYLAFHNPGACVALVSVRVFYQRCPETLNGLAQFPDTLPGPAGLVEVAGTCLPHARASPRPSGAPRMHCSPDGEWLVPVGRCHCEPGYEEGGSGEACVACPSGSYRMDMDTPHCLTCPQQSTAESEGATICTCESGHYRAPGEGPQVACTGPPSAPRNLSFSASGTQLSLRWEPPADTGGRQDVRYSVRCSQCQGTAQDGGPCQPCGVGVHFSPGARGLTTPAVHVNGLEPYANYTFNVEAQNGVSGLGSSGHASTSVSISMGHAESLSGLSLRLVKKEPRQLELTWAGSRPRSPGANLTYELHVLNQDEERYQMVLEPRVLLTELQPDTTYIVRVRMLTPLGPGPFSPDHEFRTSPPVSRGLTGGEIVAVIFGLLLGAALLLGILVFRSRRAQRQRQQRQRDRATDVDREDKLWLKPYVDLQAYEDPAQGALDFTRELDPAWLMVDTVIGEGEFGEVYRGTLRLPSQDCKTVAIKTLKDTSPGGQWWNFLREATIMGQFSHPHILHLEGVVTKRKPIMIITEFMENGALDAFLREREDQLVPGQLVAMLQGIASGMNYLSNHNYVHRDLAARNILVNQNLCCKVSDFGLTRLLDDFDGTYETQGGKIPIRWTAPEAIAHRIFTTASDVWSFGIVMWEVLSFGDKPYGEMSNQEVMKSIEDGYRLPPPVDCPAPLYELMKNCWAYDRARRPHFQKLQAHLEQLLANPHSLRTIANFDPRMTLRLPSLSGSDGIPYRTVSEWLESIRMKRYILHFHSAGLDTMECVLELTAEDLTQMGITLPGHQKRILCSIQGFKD
Outline: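 Here the EphA1 protein is recombinant and the substrate fluorescent, with electrophoretic separation before fluorescence detection at 1 hour. Signal loss against DMSO defines activity; plate controls included; follow-up concentration series reach 50 uM.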

[6] = molecular target: human Phosphodiesterase 10 (PDE10), PDE10A (gene 10846) (UniProt Q9Y233); test: NVS_ENZ_hPDE10: NovaScreen (NVS) Enzymatic Assay for human Phosphodiesterase 10 (PDE10) (AID 2283195; active = hit-call score of the fitted dose curve at least 0.9, where 1 is the maximum)
human Phosphodiesterase 10 (PDE10), PDE10A (gene 10846), sequence (Q9Y233 whole entry, looked up): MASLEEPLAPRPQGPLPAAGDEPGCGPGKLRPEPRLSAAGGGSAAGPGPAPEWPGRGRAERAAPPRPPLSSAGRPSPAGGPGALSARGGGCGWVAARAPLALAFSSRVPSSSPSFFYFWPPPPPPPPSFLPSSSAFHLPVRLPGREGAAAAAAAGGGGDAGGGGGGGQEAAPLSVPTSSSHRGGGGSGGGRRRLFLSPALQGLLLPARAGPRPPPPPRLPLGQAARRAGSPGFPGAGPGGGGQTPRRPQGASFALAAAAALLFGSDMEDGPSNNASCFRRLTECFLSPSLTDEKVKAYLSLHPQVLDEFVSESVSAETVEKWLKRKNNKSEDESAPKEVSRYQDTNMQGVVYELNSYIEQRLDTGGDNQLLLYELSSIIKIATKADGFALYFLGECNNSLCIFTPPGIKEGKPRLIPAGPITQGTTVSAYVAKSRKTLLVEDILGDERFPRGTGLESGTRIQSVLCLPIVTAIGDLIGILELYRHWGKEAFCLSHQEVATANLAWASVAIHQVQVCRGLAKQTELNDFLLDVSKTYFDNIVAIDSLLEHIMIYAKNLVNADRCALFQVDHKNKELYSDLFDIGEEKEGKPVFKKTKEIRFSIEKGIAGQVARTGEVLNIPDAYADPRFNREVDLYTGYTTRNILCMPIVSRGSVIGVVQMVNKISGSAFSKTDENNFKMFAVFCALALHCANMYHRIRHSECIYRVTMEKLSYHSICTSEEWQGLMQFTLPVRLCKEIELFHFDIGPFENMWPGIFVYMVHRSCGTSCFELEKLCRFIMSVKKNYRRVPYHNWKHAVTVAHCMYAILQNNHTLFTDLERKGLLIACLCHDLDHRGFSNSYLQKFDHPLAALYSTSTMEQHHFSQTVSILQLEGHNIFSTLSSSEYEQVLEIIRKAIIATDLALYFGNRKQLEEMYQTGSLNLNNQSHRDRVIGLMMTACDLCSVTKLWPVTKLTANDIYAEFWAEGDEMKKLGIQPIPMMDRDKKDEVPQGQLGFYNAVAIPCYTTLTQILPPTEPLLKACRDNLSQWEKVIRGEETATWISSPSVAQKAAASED
Outline: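 Recombinant human PDE10 with fluorescent substrate, 1 h, product separated by electrophoretic mobility shift. Loss of enzyme activity fitted against DMSO; initial screen 25 uM in duplicate, actives run to 50 uM maximum.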

[7] = molecular target: Bile acid receptor (Homo sapiens) (UniProt Q96RI1); test: OT_FXR_FXRSRC1_0480: Odyssey Thera (OT) 8-hour HEK293T Protein-Complementation Assay for Farnesoid X receptor/SRC-1 Co-activator (AID 2283383; active = hit-call score of the fitted dose curve at least 0.9, where 1 is the maximum)
Bile acid receptor (Homo sapiens), sequence (Q96RI1 whole entry, looked up, the tested form may be a part): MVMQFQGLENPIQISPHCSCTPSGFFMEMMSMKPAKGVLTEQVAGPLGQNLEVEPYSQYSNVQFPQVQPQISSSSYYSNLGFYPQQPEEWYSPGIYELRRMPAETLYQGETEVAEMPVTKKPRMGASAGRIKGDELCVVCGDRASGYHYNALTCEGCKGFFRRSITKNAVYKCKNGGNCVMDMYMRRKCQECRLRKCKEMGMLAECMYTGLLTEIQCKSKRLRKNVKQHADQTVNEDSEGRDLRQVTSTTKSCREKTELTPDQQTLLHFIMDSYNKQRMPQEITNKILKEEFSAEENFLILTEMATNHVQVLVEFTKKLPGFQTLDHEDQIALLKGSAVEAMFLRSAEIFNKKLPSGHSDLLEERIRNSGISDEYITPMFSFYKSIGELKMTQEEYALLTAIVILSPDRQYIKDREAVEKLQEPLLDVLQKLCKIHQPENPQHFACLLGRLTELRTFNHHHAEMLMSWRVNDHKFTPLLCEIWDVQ
Outline: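 Human kidney HEK293T cells carried FXR/SRC-1 fragment-complementation constructs. Compounds were added and incubated 8 h. Reporter reassembly upon receptor–co-activator interaction was then quantified by fluorescence, with curves fitted in the positive direction relative to DMSO.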

[8] = CCTE_Deisenroth_AIME_384WELL_CTox_Inactive: Cytotoxicity Assessment (CTOX) in CCTE's 384-well Estrogen Receptor Transactivation Assay without AIME metabolic competence (metabolism negative), Deisenroth Lab (AID 2284039; active = hit-call score of the fitted dose curve at least 0.9, where 1 is the maximum;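 also: cell viability via live-cell protease substrate cleaved to fluorescent probe; cells exposed 24 h to medium preincubated 2 h with alginate-water beads without S9; loss of fluorescence signal means loss of viability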)
Outline: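 Metabolism-negative arm: chemicals (10-point, 0.002 - 200 uM) preincubated 2 h with alginate-water lids, medium moved onto VM7Luc4E2 cells for 24 h. Fluorescent live-cell protease readout; bidirectional curve fit.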

[9] = molecular target: Nuclear receptor subfamily 1 group I member 3 (Homo sapiens) (UniProt Q14994); test: ATG_CAR_TRANS: Attagene TRANS-FACTORIAL HepG2 Assay for human Constitutive Androstane Receptor (CAR) (AID 2282969; active = hit-call score of the fitted dose curve at least 0.9, where 1 is the maximum;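 also: activators raise reporter mRNA above DMSO so AC50 marks induction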); settings: HepG2 Attagene TRANS-FACTORIAL CAR reporter
Nuclear receptor subfamily 1 group I member 3 (Homo sapiens), sequence (Q14994 whole entry, looked up, the tested form may be a part): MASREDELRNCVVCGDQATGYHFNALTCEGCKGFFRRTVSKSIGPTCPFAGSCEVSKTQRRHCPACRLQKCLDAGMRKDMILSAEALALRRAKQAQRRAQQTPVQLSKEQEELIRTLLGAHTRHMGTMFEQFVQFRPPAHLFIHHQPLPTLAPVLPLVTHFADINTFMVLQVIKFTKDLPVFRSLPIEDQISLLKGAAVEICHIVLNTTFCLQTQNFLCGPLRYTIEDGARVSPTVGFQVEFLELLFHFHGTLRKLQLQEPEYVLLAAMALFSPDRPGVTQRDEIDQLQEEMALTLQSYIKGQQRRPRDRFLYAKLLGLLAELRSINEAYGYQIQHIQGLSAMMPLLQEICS
Outline: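 HepG2 cells transiently transfected with GAL4-UAS reporter units; TRANS format reads activity of exogenous chimeric NR-Gal4 protein. After 24 h dosing, reporter mRNA quantified by RT-PCR, 6-FAM labelling and capillary electrophoresis; gain of signal fitted against DMSO.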

[10] = molecular target: rat Thyrotropin Releasing Hormone Receptor (TRH), Trhr (gene 25570) (UniProt Q01717); test: NVS_GPCR_rTRH: NovaScreen (NVS) G Protein-Coupled Receptor Assay for rat Thyrotropin Releasing Hormone Receptor (TRH) (AID 2283329; active = hit-call score of the fitted dose curve at least 0.9, where 1 is the maximum;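 also: hit means lower bound tracer signal versus DMSO baseline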)
rat Thyrotropin Releasing Hormone Receptor (TRH), Trhr (gene 25570), sequence (Q01717 whole entry, looked up): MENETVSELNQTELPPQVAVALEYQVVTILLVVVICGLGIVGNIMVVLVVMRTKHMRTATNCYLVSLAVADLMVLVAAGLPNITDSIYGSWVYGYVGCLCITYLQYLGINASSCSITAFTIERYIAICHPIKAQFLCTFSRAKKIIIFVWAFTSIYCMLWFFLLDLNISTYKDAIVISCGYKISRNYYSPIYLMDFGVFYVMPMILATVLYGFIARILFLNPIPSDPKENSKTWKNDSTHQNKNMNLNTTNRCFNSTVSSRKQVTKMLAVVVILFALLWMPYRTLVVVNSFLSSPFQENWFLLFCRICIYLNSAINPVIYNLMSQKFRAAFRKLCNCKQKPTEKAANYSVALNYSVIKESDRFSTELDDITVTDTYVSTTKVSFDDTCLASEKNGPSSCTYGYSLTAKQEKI
Outline: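 Rat forebrain membrane prep, radioligand displacement, filter scintillation readout at 4 h. Single conc 25 uM, duplicate; actives retested as concentration series. DMSO = negative control/baseline.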

[11] = molecular target: Bile acid receptor (Homo sapiens) (UniProt Q96RI1); test: OT_FXR_FXRSRC1_1440: Odyssey Thera (OT) 24-hour HEK293T Protein-Complementation Assay for Farnesoid X receptor/SRC-1 Co-activator (AID 2283384; active = hit-call score of the fitted dose curve at least 0.9, where 1 is the maximum)
Outline: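 Compounds are applied to human kidney HEK293T cells expressing bait and prey fused to reporter protein fragments; after 24 h, reconstituted reporter fluorescence is measured. Activity is fitted as signal gain over DMSO.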

[12] = read-out: Interleukin 2 (IL2), IL2 (gene 3558); test: BSK_BT_xIL2: BioMAP Diversity Plus: BT Assay for Interleukin 2 (IL2) Biomarker Activity (AID 2284245); settings: primary human B cells with PBMC
Outline: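 B cell + PBMC co-culture (human primary), compound added, 24 h incubation; secreted IL-2 measured multiplexed on Luminex xMAP; gain-of-signal fit vs DMSO.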

[13] = read-out: Basic fibroblast growth factor (bFGF), FGF2 (gene 2247); test: BSK_MyoF_bFGF: BioMAP Diversity Plus: MyoF Assay for Basic fibroblast growth factor (bFGF) Biomarker Activity (AID 2284246); settings: primary human lung fibroblasts
Outline: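 ELISA-measured bFGF level serves as the read-out, taken 24 h after chemical dosing of human lung fibroblasts. Values represent signal gain over the DMSO negative control.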

[14] = read-out: Collagen IV, COL4A1 (gene 1282); test: BSK_MyoF_CollagenIV: BioMAP Diversity Plus: MyoF Assay for Collagen IV Biomarker Activity (AID 2284247); settings: primary human lung fibroblasts
Outline: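 Steps: dose human lung fibroblasts; culture 24 h; quantify Collagen IV by ELISA; fit increase versus DMSO control. Parallel SRB total-protein staining (0.1% SRB after 10% TCA fixation, 560 nm) tracks overt cytotoxicity.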

[15] = read-out: Interleukin-8 (IL8), CXCL8 (gene 3576); test: BSK_MyoF_IL8: BioMAP Diversity Plus: MyoF Assay for Interleukin-8 (IL8) Biomarker Activity (AID 2284261); settings: primary human lung fibroblasts
Outline: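 DMSO-normalised, upward-fitted IL-8 ELISA signal; human lung fibroblasts, 24 h chemical treatment.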

[16] = read-out: Decorin, DCN (gene 1634); test: BSK_MyoF_Decorin: BioMAP Diversity Plus: MyoF Assay for Decorin Biomarker Activity (AID 2284265); settings: primary human lung fibroblasts
Outline: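 In this multiplexed fibroblast system, secreted or surface decorin is detected by ELISA one day after dosing, with increases scored against the DMSO vehicle.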

[17] = BSK_MyoF_SRB: Viability Assessment in the BioMAP Diversity Plus: MyoF Assay (AID 2284267); settings: primary human lung fibroblasts;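 also: total protein by SRB absorbance in parallel cultures as cytotoxicity measure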
Outline: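 Read-out is SRB absorbance at 560 nm, reflecting total protein in parallel lung fibroblast cultures harvested 24 h after compound addition. Cells were TCA-fixed (10%) and stained with 0.1% SRB; activity is referenced to DMSO.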

[18] = read-out: Matrix Metallopeptidase 1 (MMP1), MMP1 (gene 4312); test: BSK_MyoF_MMP1: BioMAP Diversity Plus: MyoF Assay for Matrix Metallopeptidase 1 (MMP1) Biomarker Activity (AID 2284268); settings: primary human lung fibroblasts
Outline: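 Fibroblasts from human lung receive compound for 24 h before ELISA quantitation of MMP1. DMSO serves as baseline, and the endpoint is fitted for signal gain.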

[19] = read-out: TIMP metallopeptidase inhibitor 1 (TIMP1), TIMP1 (gene 7076); test: BSK_MyoF_TIMP1: BioMAP Diversity Plus: MyoF Assay for TIMP metallopeptidase inhibitor 1 (TIMP1) Biomarker Activity (AID 2284269); settings: primary human lung fibroblasts
Outline: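 Fibroblasts from human lung are dosed with chemical, cultured 24 h, and assayed for TIMP-1 by ELISA. Increases over the DMSO baseline are scored, with SRB total-protein staining run in parallel for cytotoxicity.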

[20] = CCTE_Padilla_ZF_Score.General: CCTE's 144 Hour Post-fertilization zebrafish Assay Score for General Malformation, Padilla Lab (AID 2284411)
Outline: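 Wild-type zebrafish embryos were plated singly at 6-8 hpf in 10% Hanks' and exposed in sealed wells at 26C until rinsed on 5 dpf. At 6 dpf two blinded assessors scored mortality, hatching and malformations by stereomicroscopy; gain-of-signal versus DMSO.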

Measured: AC50

Cc1cc(O)cc(C)c1Cl
active: [3] 22.3 µM | [4] 7.71 µM
inactive: [1] | [2]

CCCOCCC
inactive: [5] | [6]

CCCCOC(=O)COc1ccc(Cl)cc1Cl
inactive: [7] | [2] | [8]
active: [3] 9.59 µM

CC(=O)CCc1ccccc1
inactive: [6]

COC(=O)[C@]1(C)CCC[C@@]2(C)[C@H]1CC=C1C=C(C(C)C)CC[C@@H]12
active: [7] 12.7 µM | [11] 12.8 µM
inactive: [9] | [10] | [8]

CCOc1ccc2c(c1)C(C)CC(C)(C)N2 (stereo not drawn)
inactive: [9]

CCCCCCC1CCC(=O)O1 (stereo not drawn)
inactive: [10] | [1] | [8]

Sc1nc2ccccc2s1
inactive: [1] | [11] | [2] | [12] | [13] | [14] | [15] | [16] | [17] | [18] | [19]
active: [3] 50 µM | [20] 5.5 µM | [4] 9.1 µM

O=C(c1ccccc1)c1ccccc1O
active: [3] 17.9 µM | [4] 1.05 µM

CCOC(=O)CC(=O)OCC
inactive: [7]

Cc1cc(-n2nc3ccc(Cl)cc3n2)c(O)c(C(C)(C)C)c1
inactive: [9] | [12] | [13] | [14] | [15] | [16] | [17] | [18] | [19] | [20]

O=C(Oc1ccccc1)c1ccccc1
inactive: [10] | [11]
active: [7] 45.2 µM | [3] 8.47 µM | [4] 24.2 µM

CCCCC(CC)COC(=O)CS (stereo not drawn)
inactive: [1]

CC(C)CC(=O)CC(C)CC(C)C (stereo not drawn)
inactive: [6] | [12] | [13] | [14] | [15] | [16] | [17] | [18] | [19] | [20]

c1ccc(CNc2ncnc3nc[nH]c23)cc1
inactive: [11] | [2]

Clc1ccccn1
active: [5] 9.99 µM

Cc1cc2nc3c(=O)[nH]c(=O)nc-3n(C[C@H](O)[C@H](O)[C@H](O)CO)c2cc1C
active: [7] 37.3 µM | [11] 52.7 µM

C=C1CC[C@H]2C[C@@H]1C2(C)C
inactive: [10]

CCCCCCC(O)CCCCCCCCCCC(=O)OC (stereo not drawn)
inactive: [12] | [13] | [14] | [15] | [16] | [17] | [18] | [19]

O=C1NC(=O)C2CC=CCC12 (stereo not drawn)
inactive: [11]

CN(C)CCC(c1ccc(Cl)cc1)c1ccccn1 (stereo not drawn)
inactive: [12] | [13] | [14] | [15] | [16] | [17] | [18] | [19] | [20]

CCO[Si](OCC)(OCC)c1ccccc1
inactive: [5]

Cc1cc(C)c(S(=O)(=O)O)cc1N=Nc1cc(S(=O)(=O)O)c2ccccc2c1O
inactive: [9] | [10]

CCCCCCCCCC/C=C/C1CC(=O)OC1=O (stereo not drawn)
inactive: [12] | [13] | [14] | [15] | [16] | [17] | [18] | [19]
